HT1080-NT tox = kills 2HG-producing HT-1080-NT fibrosarcoma cells; HT-1080-NT fibrosarcoma viability, CellTiter-Glo ATP luminescence, 48 h; Potency, µM (top dose mostly 46.1 µM), for the others: at the top dose activity, negative = less viability, actives largely listed as cytotoxic; actives 1.6% (n = 360,000);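 further: NT is the 2HG producing partner of a matched IDH1 knockdown line; 0% = DMSO-treated cells and -100% = media-only wells without cells; nearly all actives have a fitted effect of over 55% in size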
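Viability of the 2HG-overproducing fibrosarcoma line after 48 hours of compound exposure at 37 degrees C was determined by luminescence with CellTiter-Glo, and concentration-effect curves were then fitted and categorized.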
KB-3-1 cytotox = kills parental KB-3-1 adenocarcinoma cells. actives 1.4% (n = 400,000). Potency, µM (titrated, usually from 46.1 µM), usual class: cytotoxic. KB-3-1 viability, CellTiter-Glo ATP luminescence, 72 h; further: nearly all actives have a fitted effect of over 60% in size
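Cytotoxicity in the drug-sensitive parental line KB-3-1 was scored as loss of CellTiter-Glo luminescence following 72 h incubation with compound. Values come from curve fitting of normalized concentration-response data.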
DT40 TDP1 CPT = growth inhibition of DT40 Tdp1-/-;hTDP1 cells with camptothecin (screen for TDP1 inhibitors). chicken DT40 Tdp1-/-;hTDP1 cells + 20 nM CPT, ATP luminescence, 48 h. Potency, µM (doses to about 46.2 µM), for the others: at the top dose activity change, negative = growth inhibition, usual class: inhibitors. actives 12% (n = 420,000); further: nearly all actives have a fitted effect of over 55% in size
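Chicken DT40 Tdp1-/- cells complemented with human TDP1, 400 cells/well, exposed to compounds plus 20 nM camptothecin for at least 48 h at 37 C; viability read as ATP content by CellTiter-Glo luminescence.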
KB-V1 MDR tox = kills drug-selected multidrug resistant KB-V1 cells; actives 3.4% (n = 400,000); Potency, µM (top dose mostly 46.1 µM), hits mostly cytotoxic; AID 1347076; KB-V1 MDR cells viability, CellTiter-Glo, 72 h; further: nearly all actives have a fitted effect of over 60% in size
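Cytotoxicity via CellTiter-Glo luminescence after 72 h compound exposure at 37 degrees C. Cells: drug-selected KB-V1 line, DMEM phenol-red free plus 10% FBS. Compounds tested at multiple concentrations; normalized data fitted to concentration-effect curves.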
DT40 TDP1 no CPT = qHTS for Inhibitors of human tyrosyl-DNA phosphodiesterase 1 (TDP1): qHTS in cells in absence of CPT | DT40 Tdp1-/- hTDP1 cells, no CPT, ATP luminescence, 48 h | Potency, µM (top dose mostly 46.2 µM), without a hit: top-dose activity change, negative = growth inhibition, hits mostly inhibitors | actives 15% (n = 420,000) | AID 686978, 2013; further: nearly all actives have a fitted effect of over 55% in size
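No-CPT arm: Tdp1-/-;hTDP1 DT40 cells (400/well) plus compounds, incubated ≥48 hr at 37 °C. Readout CellTiter-Glo luminescence.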
HT1080 IDH1KD tx = HT-1080 IDH1 knockdown cell toxicity (counter line). HT-1080 IDH1 knockdown viability, ATP luminescence, 48 h. Potency, µM (titrated, usually from 46.1 µM), inactives show at the top dose activity, negative = toxicity, actives largely listed as cytotoxic. actives 2% (n = 360,000). AID 686971;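 further: 0% = DMSO wells and -100% = cell-free medium wells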
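HT-1080-IDH1KD cells (IDH1 knocked down), 750/well in RPMI with 5% FBS, treated with compound 48 h at 37 degrees C. Viability by CellTiter-Glo luminescence, normalised to DMSO and no-cell wells; concentration-response curves classed.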
Numbers without * were called inactive; [ ] = another dose, or the depositor's remark. Most compounds without a hit are left out; they make up all but 19% or so of the library. The call rests on the fitted dose curve; in most records, active means well fitted curve in the direction sought with a large enough effect; inconclusive means small, poorly fitted or top-dose-only effect, or another doubt; inactive means no such curve, though single readings can be large; an effect the other way counts as inactive or inconclusive. Unless noted, on the % scale 0 is the no-effect control and ±100 the full control effect; potency means the concentration at half of the fitted maximal effect.

`Cc1ncoc1C(=O)N1CCCC(CCC(=O)NCc2ccc(F)c(F)c2)C1` (configuration not stated) gave HT1080-NT tox 1%, KB-3-1 cytotox inactive, DT40 TDP1 CPT -1%, KB-V1 MDR tox inconclusive, DT40 TDP1 no CPT -15% and HT1080 IDH1KD tx -4%.
For N#Cc1ccc(NCCc2ccccn2)c([N+](=O)[O-])c1 the results were HT1080-NT tox 4%, KB-3-1 cytotox 8.2µM*, DT40 TDP1 CPT -13%, KB-V1 MDR tox 1.8µM*, DT40 TDP1 no CPT -22% and HT1080 IDH1KD tx -1%.
For Cc1cc(C)c(C(CC(=O)c2cccs2)C(C#N)C#N)c(C)c1 (configuration not stated) the results were HT1080-NT tox inconclusive, KB-3-1 cytotox inconclusive, DT40 TDP1 CPT inconclusive, KB-V1 MDR tox inactive, DT40 TDP1 no CPT 26µM* and HT1080 IDH1KD tx inconclusive.
For O=C(NC1CC1)C1CCN(c2ncnc3c2sc2cccc(F)c23)CC1 the results were HT1080-NT tox -6%, KB-3-1 cytotox inactive, DT40 TDP1 CPT 23µM*, KB-V1 MDR tox inconclusive, DT40 TDP1 no CPT 16µM* and HT1080 IDH1KD tx -2%.
`CCOc1ccccc1NC(=O)c1ccc2c(O)c(S(=O)(=O)c3ccccc3)c(=O)[nH]c2c1` gave HT1080-NT tox 13%, KB-3-1 cytotox inactive, DT40 TDP1 CPT 1%, KB-V1 MDR tox inactive, DT40 TDP1 no CPT -1% and HT1080 IDH1KD tx 11%.
`CCCN1C(C)C(C(=O)OCC)=CN(Cc2cccc(I)c2)S1(=O)=O` (configuration not stated) gave HT1080-NT tox -14%, KB-3-1 cytotox inactive, DT40 TDP1 CPT inconclusive, KB-V1 MDR tox inactive, DT40 TDP1 no CPT 16µM* and HT1080 IDH1KD tx -11%.
N#Cc1ccc2c(c1)nnn2-c1ccccc1 was read as HT1080-NT tox 9%, KB-3-1 cytotox inactive, DT40 TDP1 CPT 7%, KB-V1 MDR tox 9.2µM*, DT40 TDP1 no CPT -1% and HT1080 IDH1KD tx 7%.
COc1cc(NC(=O)c2cc3c(CO)cnc(C)c3oc2=Nc2cccc(C(N)=O)c2)cc(OC)c1 was read as HT1080-NT tox -2%, KB-3-1 cytotox inactive, DT40 TDP1 CPT -27%, KB-V1 MDR tox inactive, DT40 TDP1 no CPT inconclusive and HT1080 IDH1KD tx 0%.
CCc1ccccc1NC(=O)c1ccc2c(O)c(S(=O)(=O)c3ccccc3)c(=O)[nH]c2c1 was read as KB-3-1 cytotox inactive, DT40 TDP1 CPT -19%, KB-V1 MDR tox inactive and DT40 TDP1 no CPT -2%.
Cc1ccc(N2C(=O)CC(SCC(=O)Nc3ccc(S(N)(=O)=O)cc3)C2=O)cc1 (configuration not stated) was read as HT1080-NT tox 12%, KB-3-1 cytotox inactive, DT40 TDP1 CPT inconclusive, KB-V1 MDR tox inactive, DT40 TDP1 no CPT inconclusive and HT1080 IDH1KD tx 8%.
Nc1c(C(=O)N/N=C/c2cccnc2)oc2nc(-c3ccccc3)cc(-c3ccco3)c12 was read as HT1080-NT tox -5%, KB-3-1 cytotox inactive, DT40 TDP1 CPT inconclusive, KB-V1 MDR tox inactive, DT40 TDP1 no CPT 15µM* and HT1080 IDH1KD tx -25%.
For COc1ccc2c(c1)C1=NN(/C(C)=C\C(C)=O)C(c3ccccc3)C1CC2 (configuration not stated) the results were HT1080-NT tox -25%, KB-3-1 cytotox inactive, DT40 TDP1 CPT 18µM*, KB-V1 MDR tox inactive, DT40 TDP1 no CPT inconclusive and HT1080 IDH1KD tx -21%.
Screening N#Cc1ccc(CN2CCN(C(=O)c3cc(C4CC4)nn3-c3ccccc3)CC2)cc1 returned HT1080-NT tox -4%, KB-3-1 cytotox inactive, DT40 TDP1 CPT 23µM*, KB-V1 MDR tox inactive, DT40 TDP1 no CPT 21µM* and HT1080 IDH1KD tx 0%.
Screening Cc1cccc(N2CCN(S(=O)(=O)c3ccc4oc(=O)c5ncn(C)c5c4c3)CC2)c1C returned KB-3-1 cytotox inactive, DT40 TDP1 CPT inconclusive, KB-V1 MDR tox inactive and DT40 TDP1 no CPT 16µM*.
Cc1cccc(C(=O)OC2CCOC2=O)c1O (configuration not stated) was read as HT1080-NT tox 3%, KB-3-1 cytotox inactive, DT40 TDP1 CPT -6%, KB-V1 MDR tox inactive, DT40 TDP1 no CPT 1% and HT1080 IDH1KD tx 2%.
CCCCSc1ncnc2c1c(-c1ccccc1)cn2-c1cccc(F)c1 was read as KB-3-1 cytotox inactive, DT40 TDP1 CPT -10%, KB-V1 MDR tox inactive and DT40 TDP1 no CPT -8%.
`COc1cc(CN2CCCC(c3nc(-c4ccncc4)ncc3-c3ccccc3)C2)ccc1O` (configuration not stated) gave DT40 TDP1 CPT -9%[9.04 µM] and DT40 TDP1 no CPT -5%.
`O=C(N/N=C1\CCc2ccccc21)c1ccccc1O` gave HT1080-NT tox inconclusive, KB-3-1 cytotox inactive, DT40 TDP1 CPT -24%, KB-V1 MDR tox 21µM*, DT40 TDP1 no CPT 23µM* and HT1080 IDH1KD tx inconclusive.
`CCCOc1ccc(-c2c(=O)n(O)c3ccccc3[n+]2[O-])cc1` gave HT1080-NT tox 11%, KB-3-1 cytotox inactive, DT40 TDP1 CPT inconclusive, KB-V1 MDR tox inactive, DT40 TDP1 no CPT -28% and HT1080 IDH1KD tx 16%.
`CN(C)c1ccc(CNC(=O)C2Cc3c(-c4cccc(C(N)=O)c4)ccnc3O2)cc1` (configuration not stated) gave HT1080-NT tox inconclusive, KB-3-1 cytotox inactive, DT40 TDP1 CPT inconclusive, KB-V1 MDR tox inactive, DT40 TDP1 no CPT 23µM* and HT1080 IDH1KD tx inconclusive.
For Oc1cccc(C(O)CNCc2ccc(-c3ccccc3)cc2)c1 (configuration not stated) the results were HT1080-NT tox 16µM*, KB-3-1 cytotox inconclusive, DT40 TDP1 CPT 18µM*, KB-V1 MDR tox inconclusive, DT40 TDP1 no CPT inconclusive and HT1080 IDH1KD tx 21µM*.
CCOc1ccc(C(=O)N2CCN(c3cccc(Cl)c3)CC2)cc1 was read as HT1080-NT tox 0%, KB-3-1 cytotox inactive, DT40 TDP1 CPT -19%, KB-V1 MDR tox inactive, DT40 TDP1 no CPT inconclusive and HT1080 IDH1KD tx -3%.
`COc1ccc(C(=O)Oc2ccc(C3NC(=O)c4c(sc5c4CCN(C)C5)N3)cc2OC)cc1` (configuration not stated) gave KB-3-1 cytotox inactive, DT40 TDP1 CPT inconclusive, KB-V1 MDR tox inactive and DT40 TDP1 no CPT 16µM*.
Screening CCC(C)[C@@H](CN(N=O)[C@@H](Cc1ccccc1)CN(C)N=O)N(CCc1ccccc1)N=O (some centres not stated) returned HT1080-NT tox 0%, KB-3-1 cytotox inactive, DT40 TDP1 CPT 16µM*, KB-V1 MDR tox inconclusive, DT40 TDP1 no CPT 21µM* and HT1080 IDH1KD tx 16%.
